# Source: PubChem BioAssay AID1611 (NINDS Approved Drug Screening Program, 2009)
# “And” between values parts separate entries of the source, which are not always exact repeats. Equal values may be shown once.
# Experiment: inducers of human heat shock response, cell-based, HSE luciferase (AID 1611)
# Conditions: human cells, HSE-luciferase heat shock reporter; stronger effect = higher value
row,SMILES,fold change
1,COC(=O)[C@H]1[C@H]2C[C@@H]3c4[nH]c5cc(OC)ccc5c4CCN3C[C@H]2C[C@@H](OC(=O)c2cc(OC)c(OC)c(OC)c2)[C@@H]1OC,0.6
2,CN1C2CC[C@H]1CC(OC(=O)C(O)c1ccccc1)C2 (stereo not given in full),1.12
3,O=C(O)c1cc(=O)c2ccccc2[nH]1,1.38
4,CCc1cc(C(N)=S)ccn1,0.94
5,COCCc1ccc(OCC(O)CNC(C)C)cc1 (stereo not given),0.6
6,CC(=O)NS(=O)(=O)c1ccc(N)cc1,0.98
7,CN(C)C(=O)Oc1cccc([N+](C)(C)C)c1,1.23
8,OC[C@H]1O[C@@H](O[C@@H]2[C@@H](CO)O[C@](O)(CO)[C@H]2O)[C@H](O)[C@@H](O)[C@H]1O,0.82
9,COC(=O)C(N)CS (stereo not given),0.85
10,CC(=C(CCOP(=O)(O)O)SC(=O)c1ccccc1)N(C=O)Cc1cnc(C)nc1N,0.96
11,CC(C)COCC(CN(Cc1ccccc1)c1ccccc1)N1CCCC1 (stereo not given),0.78
12,NC(N)=O,1.06
13,c1ccc2[nH]c(-c3cscn3)nc2c1,0.81
14,CCCn1c(=O)c2[nH]c(C3CCCC3)nc2n(CCC)c1=O,0.74
15,CO[C@H]1C[C@H](O[C@H]2[C@H](C)[C@@H](OC3O[C@H](C)C[C@H](N(C)C)[C@H]3O)[C@@H](C)C[C@]3(CO3)C(=O)[C@H](C)[C@@H](O)[C@@H](C)[C@@H](C)OC(=O)[C@@H]2C)O[C@@H](C)[C@@H]1O (stereo not given in full),0.75
16,CC(=O)OCC(=O)[C@H]1CCC2C3CCC4=CC(=O)CC[C@]4(C)C3CC[C@@]21C (stereo not given in full),1.05
17,CCOC(N)=O,0.87
18,NCCCCCCNS(=O)(=O)c1cccc2c(Cl)cccc12,1.18 and 0.78
19,CO[C@@H]1[C@@H](OC(N)=O)[C@@H](O)[C@H](Oc2ccc3c(O)c(NC(=O)c4ccc(O)c(CC=C(C)C)c4)c(=O)oc3c2C)OC1(C)C,1.06
20,CC(C)NNC(=O)c1ccncc1,1.02

row,SMILES,fold change
1,CC[C@@H](C(=O)C(C)[C@@H](O)[C@H](C)CCc1ccc(C)c(O)c1C(=O)O)C1OC(CC)(C2CC[C@](O)(CC)[C@H](C)O2)C[C@@H]1C (stereo not given in full),1.12
2,Cc1ccc(C(=O)C(C)CN2CCCCC2)cc1 (stereo not given),0.93
3,CN=C(NC#N)NCCSCc1nc[nH]c1C,0.5
4,COc1ccc2c(c1)c(CC(=O)O)c(C)n2C(=O)c1ccc(Cl)cc1,0.9
5,NNC(=O)c1ccncc1,0.48
6,C=C(C)[C@H]1CC=C(C(=O)O)CC1,1.32
7,CC(C)NCC(O)COc1cccc2ccccc12 (stereo not given),0.95
8,CO/N=C(\C(=O)NC1C(=O)N2C(C(=O)O)=C(CSc3nc(=O)c(O)nn3C)CS[C@H]12)c1csc(N)n1 (stereo not given in full),0.94
9,CCCC(CCC)C(=O)O,0.91
10,CC12CC3CC(C)(C1)CC(N)(C3)C2,0.96
11,CCN(CC)CCOc1ccc2c(c1)C(=O)c1cc(OCCN(CC)CC)ccc1-2,0.93
12,CCN(CC)CCNC(=O)c1cc(Cl)c(N)cc1OC,1.24
13,Nc1ccc(S(=O)(=O)Nc2ccnn2-c2ccccc2)cc1,0.94
14,COc1ccc(C(=O)c2ccccc2)c(O)c1,0.92
15,NC(N)=NC(=O)c1nc(Cl)c(N)nc1N,0.89
16,CC1(C)S[C@@H]2[C@H](NC(=O)[C@@H](N)c3ccc(O)cc3)C(=O)N2[C@H]1C(=O)O,1.21
17,COc1c2occc2c(OC)c2c(=O)cc(C)oc12,0.96
18,NCCCC(N)CC(=O)NCC1NC(=O)C(CO)NC(=O)C(N)CNC(=O)C(C2CCN=C(N)N2)NC(=O)/C(=C/NC(N)=O)NC1=O (stereo not given),0.59
19,COC(=O)C1=C(C)NC(C)=C(C(=O)OC)C1c1ccccc1[N+](=O)[O-],1.12
20,Nc1ccc(S(=O)(=O)Nc2ccccn2)cc1,0.76
